aSyn 5UTR act: Activators via SNCA 5'UTR binding, MLPCN; alpha-synuclein 5'UTR reporter, activators screen; activity score, % (tested at 7.5 µM), hits read low; 300,000 compounds, 7.1% hits; in the data active means activity score below about -60%
Hits are given with their value; i = inactive. These entries were drawn from the full list.

SMILES	aSyn 5UTR act
CCCCOC(=O)/C(=C/c1cn(C)c2ccccc12)NC(=O)c1ccc(OC)cc1	-100.3
C/C(=N\NC(=O)C(C)n1nc(C)c([N+](=O)[O-])c1C)c1ccccc1O (stereo unspecified)	i
COc1ccc(NC(=O)COC(=O)c2c(F)cccc2Cl)cc1OC	-110.3
Cc1ccc(C(=O)N/N=C/c2c(O)ccc3ccccc23)cn1	i
COC(=O)C1C(=O)c2c([nH]c(C(=O)OC3CCCCC3)c2C)CC1C (stereo unspecified)	-178.3
COc1cccc(NC(=O)C(=O)N/N=C(\C)CC(=O)Nc2ccc(NC(C)=O)cc2)c1	-195.9
CC(=O)c1c(CSc2ccccc2)oc2ccc(O)c(CN(C)C)c12	-62.7
Nc1ccc(O)c2c(=O)cc(-c3ccccc3Cl)oc12	-100
Cc1cc2oc(C(=O)Nc3nonc3C)c(C)c2cc1C	-175
CCc1nnc(NC(=O)c2ccc(S(=O)(=O)N(C)Cc3ccccc3)cc2)o1	i
O=[N+]([O-])c1cccc(NN=Nc2ccccc2)c1	-129
S=C(NCCc1ccccc1)NCc1cccs1	-74
O=C(Nc1ccccc1)O[C@@H]1C[C@H]2CCC(=O)N3CC[C@@H](C1)[C@@H]23	-135.7
COc1ccc(C(=O)N2CCc3ccccc32)cc1	-88.8
CCCCN1/C(=C/c2ccc3ccccc3[n+]2CC)Sc2ccccc21	i
O=C(CSc1nc2ccccc2s1)N/N=C/c1ccccc1C(=O)O	-90
Cc1ccccc1OC(C)C(=O)Nc1ccc2c(c1)OCCO2 (stereo unspecified)	-71
O=C(c1ccc(Br)cc1)c1cc([N+](=O)[O-])ccc1N1CCCCC1	i
O=c1c2ccccc2nc2ccc(NCc3cccs3)nn12	-163.9
O=S(=O)(Cc1nc2ccccc2s1)c1ccccc1	-69
COc1ccc(C(=O)Nc2ccccc2C(=O)Nc2ccccn2)cc1	-104.4
O=C(NC1CCCCC1)C(=O)c1c[nH]c2ccccc12	-115
Cn1cc([N+](=O)[O-])c(C(=O)Nc2sc3c(c2C#N)CCC3)n1	i
Cc1noc(C)c1-c1nnc(-c2ccc(C(F)(F)F)cc2)o1	-65.6
CSc1ccccc1NC(=O)COc1ccccc1Cl	-64.8
SMILES	aSyn 5UTR act
CN1CCN(C(c2ccc(Cl)cc2)c2cc(Cl)c3cccnc3c2O)CC1 (stereo unspecified)	i
Cc1c(C)c2ccc(OCC(=O)Nc3nccs3)cc2oc1=O	i
CCOC(=O)c1c(C)[nH]c(C(=O)OCC(=O)c2ccccc2)c1C	-99
Cc1nn(Cc2ccc(F)cc2)c2sc(C(=O)Nc3ccc(N4CCOCC4)cc3N3CCOCC3)cc12	i
O=C(Nc1ccc(NC(=O)c2cccnc2Cl)cc1)c1cccc(Cl)c1	-102.0
Cc1ccc(C2=NN3C(=O)c4ccccc4C3C2)cc1 (stereo unspecified)	-170.3
CCOC(=O)Cc1ccc(NC(=O)c2ccc(C(C)(C)C)cc2)cc1	i
CC1=NN(C(N)=S)C(=O)C1N=Nc1ccc(C)c(Br)c1 (stereo unspecified)	-128
CC(/C=N/NC(=O)Cc1cccn1C)=C\c1ccccc1	-118.4
CCc1ccc(C2=NN(S(C)(=O)=O)C(c3cccs3)C2)cc1 (stereo unspecified)	-92.3
N#C/C(=C\c1cn(Cc2ccccc2)c2ccccc12)C(=O)NCc1ccco1	i
Cc1cccc(/C(N)=N/OC(=O)c2ccco2)c1	-108.8
C=C(C)CSc1nnc(-c2cccc(Cl)c2)n1N	-85
CC(=O)N1CCN(c2ccc(NC(=O)c3cccc(Cl)c3)cc2)CC1	-122
CN(C)/C=C1\C(=O)N(c2ccc(Cl)cc2)CS1(=O)=O	-126
COc1cc(/C=C2/C(=N)N3C=CSC3=NC2=O)ccc1OCCCOc1ccccc1C	-117.9
O=C(c1ccccc1)N1C(=O)C(c2ccccc2)Oc2ccccc21 (stereo unspecified)	i
O=C(Nc1nc2cc3c(cc2s1)OCCO3)c1ccc([N+](=O)[O-])o1	-301
Cc1ccc(C(=O)NCCc2c[nH]c3ccccc23)s1	-177.7
Cc1cc(C(=O)Nc2nc3ccc(S(C)(=O)=O)cc3s2)c(C)o1	-107.7
O=C(/C=C\c1ccc(-c2ccccc2)o1)c1ccccc1	-62
COc1ccc(N=Nc2n(C)c3ccccc3[n+]2C)cc1	i
O=C1c2ccccc2S(=O)(=O)N1CC1CC(c2ccccc2)=NO1 (stereo unspecified)	-143.7
CCC(=O)Nc1ccc(C(=O)N/N=C/c2ccccc2[N+](=O)[O-])cc1	-81
COC(=O)c1cn(C(=O)c2ccc(OC)cc2)c2ccccc12	-147
SMILES	aSyn 5UTR act
CCOc1ccc(C2C(C(=O)c3ccc(C)o3)=C(O)C(=O)N2c2nc(C)c(C(=O)OC)s2)cc1 (stereo unspecified)	-92.4
CC(=O)NC(c1ccccc1)c1nc2ccccc2[nH]1 (stereo unspecified)	-64
COc1cccc(/C=C2\Oc3ccc(O)cc3C2=O)c1O	i
CC1Oc2ccccc2C=C1/C=C1/SC(N2CCOCC2)=NC1=O (stereo unspecified)	-107.7
C=CCOC(=O)c1c(C)nc2cc3c(cc2c1C)OCO3	-101
COc1ccc(-c2csc(Nc3cccnc3)n2)cc1	-180.5
O=C(Nc1ccc(F)cc1)Nc1ccc(N2CCOCC2)c2nonc12	-145
COc1ccccc1-c1ccc(SCc2ccccc2)nn1	-140
COc1ccc(NC(=O)Nc2cccc(Cl)c2Cl)c(OC)n1	-72
O=C(Nc1cccc(Cl)c1)ON=C1c2ccccc2-c2ccccc21	-66
CC(C)(C)NC(=S)N/N=C\c1ccc(-c2ccc([N+](=O)[O-])cc2)o1	-78.9
CC(=O)Nc1nc2ccccc2n1Cc1ccccc1Cl	i
O/N=C/c1ccn(-c2ccc(Br)cc2)c1	-84.1
CCOC(=O)c1c(C)[nH]c(C(=O)C(C)Sc2ccc(Cl)cc2)c1C (stereo unspecified)	-97.4
CCOc1ncccc1C(=O)OCc1ccc(C(=O)OC)cc1	-126.0
CCc1cccc(NC(=O)c2cnn(-c3ccccc3)c2C)c1	-143.5
COc1ccc(/C=N\Nc2ccccn2)c(OC)c1	-155
COc1ccc(/C=N/Nc2ccccn2)c(OC)c1OC	-92
CC1Oc2ccccc2C=C1/C=N/NC(=O)c1ccccc1 (stereo unspecified)	-159
N#C/C(=C/c1ccc(N2CCCCCC2)o1)c1ccc(Cl)cc1	-299
COc1ccc(NC(=O)c2oc3ccccc3c2NC(=O)C2CCCO2)cc1OC (stereo unspecified)	-116.0
O=C(Cn1ncc(N2CCOCC2)c(Br)c1=O)c1ccc(Cl)cc1	-111
O=C(Nc1ccc(C(=O)N2CCOCC2)cc1)Nc1cccc(Cl)c1	-139
CN1c2ccccc2C(O)=C(C(=O)Nc2ccccc2)S1(=O)=O	-84
O=C(c1cc(-c2ccc(Br)cc2)on1)N1CCCC1	-109.4
SMILES	aSyn 5UTR act
CC(=O)Nc1nc2cccc([N+](=O)[O-])c2s1	-68
CC1CN(C(=O)c2ccccc2)C(=Nc2cccc(S(=O)(=O)N(C)C)c2)S1 (stereo unspecified)	i
Cc1ccc(OCc2nnc(N)s2)cc1C	-62.3
O=C(Nc1sc2c(c1C(=O)O)CCCCC2)c1cccs1	-80
O=C(COc1ccc(F)cc1)c1c(O)cc(O)cc1O	-79
COc1ccc(/C(O)=C2/C(=O)C(=O)N(c3ccccn3)C2c2ccc(C(C)C)cc2)cc1 (stereo unspecified)	-122
CCOc1cccc(/C=C2\NC(=S)N(c3ccccc3)C2=O)c1O	-148
Cc1ccc2nc(/C(C#N)=C/c3cn[nH]c3-c3ccc(F)cc3)[nH]c2c1	-175
CCN(CC)C(=O)CSc1ncnc2sc(-c3ccccc3)cc12	-168
O=C1NC(=O)/C(=C/c2ccc(O)cc2)S1	-91
COc1ccc(C(=O)COC(=O)c2cccnc2Cl)c(OC)c1	-144.2

Screening results (PubChem)
